Laboratory results as given in the supplement of paper PMC6555819.

What was measured:
Assay in all cases: PBM binding z-score (relative to random genomic background probes); higher = stronger binding; sequences stand for … in GC…GCGATTGACAGCGTAGAATGAAGG
[1] = system: PPARg:RXRa DBDmut IVT, anti-RXR (DBD mutation: RXRa K156A/R161A, NR concentration 270 nM, RXRa partner concentration 90 nM)
How it was run: (§1)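 Probes were double-stranded and carried 34-nt variable regions with direct-repeat seeds, single-nucleotide variants, half-site ablations and random human genomic background sequences, printed on custom Agilent 4×180K protein-binding microarrays. Arrays were incubated 1 h with ligand-free nuclear receptor dimers in PBS pH 7.4, 2% milk, 0.02% Triton X-100, 1 mM DTT, 0.2 mg/mL BSA and 0.4 mg/ml salmon testes DNA. Antibodies against each partner (one per run) detected binding, and scanned fluorescence was regression-normalized. Binding z-scores use the random background probes as reference.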

[2] = system: PPARg:RXRa IVT, anti-PPARg (NR concentration 270 nM, RXRa partner concentration 90 nM)
How it was run: as §1

[3] = system: PPARg DBDmut:RXRa IVT, anti-PPARg (DBD mutation: PPARg1 K132A/R137A, NR concentration 270 nM, RXRa partner concentration 90 nM)
How it was run: as §1

[4] = system: PPARg DBDmut IVT, anti-PPARg (DBD mutation: PPARg1 K132A/R137A, NR concentration 270 nM)
How it was run: as §1

[5] = system: PPARg homodimer (NR concentration 180 nM)
How it was run: as §1

[6] = system: PXR:RXRa (NR concentration 270 nM, RXRa partner concentration 90 nM)
How it was run: as §1

[7] = system: PXR homodimer (NR concentration 270 nM)
How it was run: as §1

[8] = system: RARa:RXR (NR concentration 270 nM, RXRa partner concentration 90 nM)
How it was run: as §1

[9] = system: RARa homodimer (NR concentration 270 nM)
How it was run: as §1

[10] = system: RARb:RXRa (NR concentration 270 nM, RXRa partner concentration 90 nM)
How it was run: as §1

[11] = system: RARb homodimer (NR concentration 270 nM)
How it was run: as §1

[12] = system: RARg:RXRa (NR concentration 270 nM, RXRa partner concentration 90 nM)
How it was run: as §1

[13] = system: RARg homodimer (NR concentration 270 nM)
How it was run: as §1

[14] = system: RXRa DBDmut IVT, anti-RXR (DBD mutation: RXRa K156A/R161A, NR concentration 90 nM)
How it was run: as §1

[15] = system: RXRa homodimer (NR concentration 180 nM)
How it was run: as §1

[16] = system: THRa:RXRa (NR concentration 90 nM, RXRa partner concentration 90 nM)
How it was run: as §1

[17] = system: THRa homodimer (NR concentration 90 nM)
How it was run: as §1

[18] = system: VDR homodimer (NR concentration 270 nM)
How it was run: as §1

| Sequence | PBM binding z-score [1] | PBM binding z-score [2] | PBM binding z-score [3] | PBM binding z-score [4] | PBM binding z-score [5] | PBM binding z-score [6] | PBM binding z-score [7] | PBM binding z-score [8] | PBM binding z-score [9] | PBM binding z-score [10] | PBM binding z-score [11] | PBM binding z-score [12] | PBM binding z-score [13] | PBM binding z-score [14] | PBM binding z-score [15] | PBM binding z-score [16] | PBM binding z-score [17] | PBM binding z-score [18] |
| --- | --- | --- | --- | --- | --- | --- | --- | --- | --- | --- | --- | --- | --- | --- | --- | --- | --- | --- |
| CGTCCAAGGTCAATGCTAGGTCAGTGAAAGCATT | 3.41 | 3.83 | 0.477 | 0.749 | 6.35 | 5.01 | 1.68 | 6.41 | 1.72 | 5.23 | 4.88 | 7.68 | 6.83 | 3.85 | 5.28 | 4.31 | 2.74 | 3.1 |
| CCTAGTTGGTCACGAGGTCACACACCGGATATGA | 3.54 | 5.42 | 0.987 | 1.28 | 2.99 | 4.79 | 1.97 | 4.87 | 1.29 | 4.14 | 4.65 | 5.36 | 4.66 | 1.84 | 5.19 | 4.43 | 4.41 | 3.84 |
| ACTAGCAGGCCAAGGGTCACTCAGGATTAGTCCG | 1.05 | 3.72 | -0.273 | -0.162 | 4.08 | 3.21 | -0.196 | 4.33 | 0.739 | 3.59 | 3.78 | 4.35 | 3.59 | 0.461 | 4.24 | 2.7 | 0.0494 | 1.22 |
| TCTGCTAGGTCAGTTGGTCAGCTATCGAGCTGCC | 2.46 | 3.27 | 0.301 | 0.371 | 0.0545 | 0.289 | -0.818 | 0.544 | -1.27 | 3.39 | 2.69 | 2.62 | 3.33 | 0.537 | 0.914 | 1.2 | 0.162 | -0.608 |
| CAACCTAGGTCAAAGGTCAAAGTCGAGCCAACCA | 5.72 | 7.45 | 2.7 | 1.79 | 4.67 | 7.39 | 1.35 | 8.88 | 2.65 | 5.83 | 5.33 | 9.2 | 7.77 | 3.16 | 10.1 | 5.01 | 1.81 | 3.91 |
| TCGAGTAGGTTACCAATGGGGCATTCTGCTTTCT | 3.32 | 2.53 | -0.301 | -0.867 | -0.334 | -0.0891 | -0.788 | 0.363 | -0.932 | 0.902 | 0.45 | 0.898 | 0.393 | 0.539 | 0.447 | -0.229 | -0.884 | -0.862 |
| GGAACGAGGGCAAGTTGATAGCGGAGTTTGATGG | 3.78 | 2.64 | -0.0734 | -0.677 | 0.26 | 0.392 | 0.189 | 0.406 | -0.36 | 2.53 | 1.43 | 1.28 | 1.74 | 2.31 | 0.823 | 1.13 | 0.118 | 1.73 |
| CATACAGGGTCAGCTAGGCCCGAGTAGGGACGGC | 0.974 | 2.05 | 0.221 | 0.342 | 1.66 | 2.1 | -0.596 | 3.11 | 0.256 | 4.08 | 3.14 | 4.41 | 4.89 | 1.18 | 4.55 | 3.14 | 0.566 | 0.91 |
| AATAGAGGGTCACTAGGCCAGAGTAGGTACGAAT | 3.57 | 5.33 | 0.782 | 0.194 | 1.04 | 1.95 | -0.034 | 2.89 | 0.102 | 3.69 | 3.01 | 4.11 | 4.52 | 1.93 | 4.2 | 1.99 | 0.353 | 1.1 |
| TCATATAGGTAAAGGTGAAAGCCGAACGATATGA | 3.94 | 4.09 | 1.05 | 1.68 | 1.25 | 0.502 | -0.307 | 1.44 | -0.251 | 1.83 | 1.16 | 1.44 | 1.18 | 0.508 | 1.93 | 1.47 | -0.707 | -0.196 |
| GCTGCTAGGTCAGGTTGTTCAGCTAACGGGTACG | 3.24 | 2.3 | 0.0355 | -0.699 | 0.293 | 0.34 | -0.306 | 0.883 | -0.985 | 3.15 | 2.56 | 2.2 | 3.13 | 0.777 | 0.914 | 1.71 | 0.779 | 0.556 |
| ATCTCTAGCTAACCAAGTTCAGTGAATGCCGAAC | -0.58 | -0.0463 | 0.368 | 0.475 | 0.651 | 1.32 | 1.49 | 0.181 | 0.128 | 0.746 | 1.01 | 0.314 | 0.399 | 0.573 | 0.0234 | 0.509 | 0.214 | 2.29 |
| TCGAGTAGGTTACCAATGGGGCAATCAGCTTTCT | 3.39 | 2.82 | 0.0614 | 0.102 | -0.476 | 0.111 | -0.71 | 0.261 | -0.846 | 0.959 | 0.687 | 1.67 | 0.463 | 0.325 | 0.707 | 0.302 | -0.774 | -0.712 |
| AGAATGAGTTTATTAAGATCAGGGAATTGCGGTC | -0.196 | -0.106 | 0.457 | 0.0162 | 0.334 | 1.31 | 2.04 | 0.154 | 0.655 | 0.143 | 0.079 | -0.0299 | 0.321 | 3.88 | 0.093 | 0.265 | 0.231 | 3.05 |
| CCGACTGGGGCAAGGTTAACATAACGCACAGCCA | 3.28 | 3.69 | 0.246 | -0.475 | 0.856 | 0.52 | -0.244 | 0.896 | 0.086 | 1.74 | 1.47 | 1.3 | 1.3 | -0.45 | 1.38 | 1.37 | -0.033 | 0.172 |
| CCAGACAGGTGAATGGTAACTCAGTCTGGTACGC | 0.897 | 0.735 | -0.452 | -0.717 | 0.288 | -0.4 | -0.302 | -0.379 | -0.0506 | 0.381 | -0.113 | 0.0397 | 0.189 | -0.0115 | 0.0786 | -0.333 | -0.556 | -0.492 |
| TCTAGTAGGTTACCAATGGGGCATTCAGCTTTCT | 5.22 | 5.27 | 0.435 | 0.135 | 0.405 | 0.365 | -0.176 | 0.372 | 5.32e-05 | 1.26 | 0.934 | 1.47 | 0.705 | 1.13 | 0.88 | 0.163 | -0.277 | 0.254 |
| TCTAGCAGGCCAGAGGGTTACTCAAGAGGTACGG | 0.735 | -0.175 | -1.35 | -1.09 | -0.477 | -0.175 | -0.868 | -0.0112 | -0.732 | 0.213 | -0.00314 | 0.101 | 0.0155 | -0.179 | 0.47 | -0.0959 | -1.11 | -0.658 |
| CGTCAAAGTTCAAGGTAACGTTACAGAAAGCAGC | 1.03 | 2.42 | 0.621 | 1.08 | 3.53 | 4.49 | 3.12 | 3.46 | 2.12 | 5.26 | 4 | 5.44 | 6.2 | 4.52 | 4.96 | 2.94 | 1.13 | 3.32 |
| CAATCTAGGTCACCGGAAGGTCAAAGTCCGCATG | 8.34 | 8.62 | 2.22 | 1.39 | 7.89 | 5.96 | 2.44 | 7.4 | 3.19 | 5.41 | 5.77 | 8.45 | 7.81 | 1.98 | 7.46 | 4.59 | 3.62 | 4.12 |
| GCTTACGGGTAAAAGGTTATAGCATGAATAGAAT | 1.1 | 3.12 | 0.792 | 0.799 | 1.62 | 2.36 | 0.623 | 3.75 | 0.86 | 1.98 | 1.59 | 2.68 | 1.35 | 0.423 | 3.38 | 1.64 | -0.0699 | 0.48 |
| CAAACAAGGTCAAGAGGTCAAAGTCCGCTTCCCG | 5.59 | 6.52 | 1.74 | 1.24 | 8.18 | – | 5.91 | – | 4.23 | – | 6.24 | – | 8.91 | 3.92 | – | – | 3.28 | 5.74 |
| ATCTCTAGGGAAGACTCAGTTCAGTGAAGAACGC | 0.54 | 0.0201 | 0.66 | 0.331 | 0.641 | 0.582 | 1.3 | -0.127 | 0.457 | -0.0542 | 0.462 | -0.132 | -0.0509 | 0.532 | -0.129 | 0.262 | 0.318 | 1.38 |
